Compound activity from PubChem BioAssay.
An excerpt weighted towards active compounds, which were near 11% of everything screened.
Pf growth 96h: P. falciparum growth inhibition at 96 hour, primary screen for plastid delayed-death inhibitors; 6.9% of 320,000 active; Potency, µM (top dose mostly 28.7 µM), inactives show at the highest dose activity change, negative = inhibition, hits mostly inhibitors; P. falciparum luciferase reporter growth, 96 h; AID 504834
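P. falciparum expressing integrated firefly luciferase, in erythrocytes at 2% hematocrit, 0.05% parasitemia, incubated with compounds 96 h at 37 C, 5% CO2. Growth inhibition read as loss of luminescence; two-generation exposure targets delayed-death apicoplast inhibitors.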
Pf growth 48h: P. falciparum growth inhibition at 48 hours (one generation); P. falciparum luciferase growth in erythrocytes, 48 h; Potency, µM (titrated, usually from 28.7 µM), without a hit: at the top dose activity change, negative = inhibition, hits mostly inhibitors; 5.9% of 310,000 active; AID 504832
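Read-out is firefly luciferase luminescence from an integrated reporter in P. falciparum, so falling signal marks reduced parasite growth. Infected erythrocytes were at 2% hematocrit and 0.1% parasitemia (final) in Albumax-supplemented RPMI 1640.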
AMA1 RON2 block: inhibitors of Plasmodium falciparum AMA1-RON2 interaction; Potency, µM (highest dose often 58.2 µM), without a hit: at the top dose activity change, negative = inhibition, usual class: inhibitors; 0.2% of 360,000 active; AlphaScreen AMA1-biotinylated RON2 peptide binding; AID 720542;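 note: 0% = vehicle wells and -100% = peptide control; nearly all actives have a fitted effect of over 45% in size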
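AMA1 (3D7) with his tag at 25 nM final met compounds first, then biotinylated RON2 peptide at 25 nM; detection used donor plus acceptor beads, 10 µg/mL apiece, read by AlphaScreen after 30 min at room temperature.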
HCV inh: HCV inhibition. Huh7.5.1 HCVcc-Cre infection, luciferase reporter, 44 h. Potency, µM (titrated, usually from 41.8 µM), for inactives: at the highest dose activity change, negative = inhibition, hits mostly inhibitors. 3.4% of 340,000 active. AID 651820
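Luciferase read-out (15 sec integration) after a 15 min room-temperature substrate step quantifies HCVcc-Cre infection. Cells, 1,000 per well, had compound added 4 h post-plating, then virus at ~0.5 moi, and were cultured 44 h.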
Starred values were filed as active, the others as inactive; ? = inconclusive; · = no result given; [ ] = dose if it differs, or a comment. Calls come from the whole dose curve; as a rule, active = well fitted curve in the direction sought with a large enough effect; inconclusive = small, poorly fitted or top-dose-only effect, or another doubt; inactive = no such curve, though single readings can be large; an effect the other way counts as inactive or inconclusive. Unless noted, % is set by controls: 0 for no effect and ±100 for the full control effect; potency is the fitted concentration of half-maximal effect.

SMILES	Pf growth 96h	Pf growth 48h	AMA1 RON2 block	HCV inh
CCOC(=O)N1CCN(C(=O)CSCc2ccccc2Cl)CC1	-24%	21%	-3%	7%
Cc1ccc(CNCC(O)(c2ccccc2)c2ccc(F)cc2)cc1 (stereo not given)	0%	?	-1%	8%
COc1cc(/C=C/C(=O)NC(C)C)ccc1OCc1ccccc1	0%	13µM*	4%	?
CCc1cc(-c2[nH]ncc2-c2nc3ccccc3n2C)c(O)cc1O	-25%	-18%	95%	-22%
Cc1cc(C)cc(OCC(=O)Nc2nc(-c3ccccn3)cs2)c1	?	?	122%	?
CCNC(=S)Nc1scc(-c2ccccc2)c1C(=O)OCC	20%	-1%	34%	2%
O=C(Nc1cccc(-c2cn3ccsc3n2)c1)c1ccccc1	7%	90%	-11%	25µM*
Nc1nc(CCl)nc(Nc2ccc3ccccc3c2)n1	13µM*	?	6%	0.89µM*
Cc1c(C)c2cc3c(C)coc3cc2oc1=O	5.2µM*	34%	12%	-3%
CCOc1cc(/C=N\Nc2nc(-c3ccc(C)cc3)c(NC(C)=O)s2)ccc1O	?	8.3µM*	32%	?
C#CCOc1c(/C=C\c2nc(O)c([N+](=O)[O-])c(=O)[nH]2)cc(Br)cc1OC	?	5.2µM*	-3%	10%
COc1ccc(CN(C#N)c2nc(C)cc(C)n2)cc1	7.4µM*	?	-4%	2%
CC(=O)Oc1ccc(Cl)cc1CN(C(C)=O)C1CCCCC1	·	·	9%	?
Cc1ccc(S(=O)(=O)N(C)c2ccc(OC(=O)c3cccs3)cc2)cc1C	-6%	-6%	-2%	4%
O=C1Nc2ccccc2C(=O)N(Cc2ccccc2)C1C(=O)NC1CC1 (stereo not given)	·	·	3%	·
NC(=O)c1ccc(NC(=O)COC(=O)c2cc3ccccc3cc2O)cc1	·	·	-2%	?
CCn1c2ccccc2c2cc(/C=N/n3c(C)nnc3C)ccc21	·	-5%	-5%	3.5µM*
CCOc1cc(/C=N/Nc2cc(C)nc(-n3nc(C)cc3C)n2)ccc1O	1.7µM*	0.37µM*	84%	?
CCOC(=O)C(C)Sc1nc2c(c(=O)[nH]c(=O)n2C)n1Cc1ccc(Cl)cc1 (stereo not given)	?	?	-11%	2.8µM*
CCC(C)NCCOCCOc1ccc(Cl)c(C)c1C (stereo not given)	14%	?	-11%[2.32 µM]	10µM*
COc1cc(OC)c(CN2CCCN(C)CC2)cc1Br	?	-1%	14%	7.1µM*
Cc1nn(C)cc1CN1CCC(CO)(CCOc2ccccc2)CC1	?	35%	0%	8%
C=C(C)[C@@H]1CC=C(CN2CCC(CCOC)(C(=O)OCC)CC2)CC1	?	-9%	-18%	?
O=C(c1ccc(F)cc1)C(CCCCCC(CN1CCOCC1)C(=O)c1ccc(F)cc1)CN1CCOCC1 (stereo not given)	9.3µM*	?	-7%	?
O=C1C2C3C=CC(O3)C2C(=O)N1Nc1ccccc1 (stereo not given)	·	·	23%	-1%
SMILES	Pf growth 96h	Pf growth 48h	AMA1 RON2 block	HCV inh
COc1ccc(S(=O)Cc2ccc(C(=O)NC3CC3)o2)cc1 (stereo not given)	-5%	11%	0%	12%
COc1cc(/C=C2/C(=O)NN(c3cccc(C)c3)C2=O)ccc1OC(=O)c1ccco1	4.1µM*	12%	-17%	23%
Cc1ccc2cc(CN(CCN(C)C)C(=O)Nc3ccc(Cl)cc3)c(=O)[nH]c2c1	136%	24%	8%	6.3µM*
COCCN(C(=O)c1ccc(N2C(=O)c3ccccc3C2=O)cc1)c1c(N)n(CC(C)C)c(=O)[nH]c1=O	32%	26%	7%	0%
CCc1ccc(NC2=NCC(=O)N2Cc2ccc3c(c2)OCO3)cc1	9.3µM*	0%	-10%	1%
COc1ccc(CCNCC(=O)Nc2ccc(C)c(S(=O)(=O)N(C)C)c2)cc1OC	?	?	?	-4%
COc1ccc(-n2ccc(=O)c3c2CCCC3=O)cc1	-18%	-4%	2%	-14%
CCOC(=O)N1CCN(C(=O)c2ccc3oc(CCCc4ccccc4)nc3c2)CC1	10µM*	-6%	-6%	-21%
